Laboratory results taken from PubChem BioAssay (NCI).
The panel holds about 79,000 compounds, 15% with a hit somewhere; the sample as a whole holds those more often. Activity calls are given as the source filed them. Rule as the data show it: active = growth inhibition above about 70%; inactive = the rest.

What was measured:
[1] = NCI Yeast Anticancer Drug Screen. Data for the rad50 strain (AID 155);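 also: 0% = growth of vehicle-only cultures of the same strain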; settings: S. cerevisiae rad50 strain growth inhibition; at 50.0 µM; active compounds read high
In short: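 Readout: growth inhibition relative to vehicle-treated cultures. Compound exposure was carried out in a genetically defined yeast strain deficient in DNA damage repair.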

[2] = NCI Yeast Anticancer Drug Screen. Data for the mec2-1 strain (AID 157); settings: S. cerevisiae mec2-1 strain, at 50.0 µM, active compounds read high
In short: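 mec2-1 yeast strain, carrying an alteration in DNA damage repair or cell cycle control, was exposed to compounds; growth inhibition was measured relative to vehicle-treated controls.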

[3] = NCI Yeast Anticancer Drug Screen. Data for the sgs1 mgt1 strain (AID 161);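 also: 0% = growth of cultures given vehicle only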; settings: S. cerevisiae sgs1 mgt1 strain, at 50.0 µM, active compounds read high
In short: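 Yeast cells carrying a defined DNA-repair defect were exposed to test compounds. Growth inhibition was measured relative to vehicle-treated controls.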

[4] = NCI Yeast Anticancer Drug Screen. Data for the cln2 rad14 strain (AID 165);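 also: 0% = growth equal to vehicle treated cultures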; settings: S. cerevisiae cln2 rad14 strain, at 50.0 µM, active compounds read high
In short: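 Yeast carrying cln2 and rad14 alterations (cell cycle control and DNA damage repair) were exposed to compounds. Growth inhibition was measured against vehicle-treated controls.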

[5] = NCI Yeast Anticancer Drug Screen. Data for the bub3 strain (AID 167); settings: S. cerevisiae bub3 mutant strain, at 50.0 µM, active compounds read high
In short: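 Readout: yeast growth inhibition, expressed relative to vehicle-only wells. The test organism is a mutant strain from a panel with lesions in DNA repair or checkpoint genes.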

[6] = NCI Yeast Anticancer Drug Screen. Data for the mlh1 rad18 strain (AID 175); settings: S. cerevisiae mlh1 rad18 strain growth inhibition; at 50.0 µM; active compounds read high
In short: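 Growth inhibition of the yeast strain was measured after compound exposure and expressed relative to vehicle-treated controls. The strain carries defined defects in DNA damage repair.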

Measured: growth inhibition

COC(=O)C1=C(C)N(NC(N)=O)C2(N)N(NC(N)=O)C(C)=C(C(=O)OC)C12C(=O)OC (stereo not given)
inactive: [1] -9.65% | [2] -31.2% | [3] -43.2% | [4] -9.7% | [5] -4% | [6] -26.4%

CCOC(=O)Nc1nc(-c2ccc(Br)cc2)cs1
inactive: [1] -11.5% | [2] -5.4% | [3] -2.1% | [4] -37.6% | [5] 14.1% | [6] -17.9%

COc1ccc(-c2c3c(n(C4OC(COC(C)=O)C(OC(C)=O)C(OC(C)=O)C4OC(C)=O)c(=S)c2C#N)CCCC3)cc1 (stereo not given)
inactive: [1] -17.9% | [2] -13.2% | [3] 3.4% | [4] 2.05% | [5] -1.95% | [6] -5%

S=C1SCN(c2ccc(Br)cc2)CN1c1ccc2[nH]c(=S)sc2c1
inactive: [1] 10.6% | [2] 15.3% | [3] 26.1% | [4] 0.45% | [5] 12.1% | [6] 5.65%

O=C(C(=Nc1ccccc1)C(=Nc1ccccc1)C(=O)c1ccccc1)c1ccccc1
active: [1] 78.8%
inactive: [2] 32.1% | [3] 55.2% | [4] 8.5% | [5] 15.3% | [6] 37%

O=C(NCCCCCCNC(=O)NCc1ccco1)NCc1ccco1
inactive: [1] -22.7% | [2] -28.2% | [3] -28.1% | [4] -15.7% | [5] 0.05% | [6] -19.9%

CC(C)CCCC(C)C1CCC2C3CCC4Cc5c(c6ccccc6n5C)CC4(C)C3CCC12C (stereo not given)
inactive: [1] -13.2% | [2] 35% | [3] -5.75% | [4] -27.8% | [5] -8.95% | [6] 21.9%

CCn1c(SCC(=O)N/N=C/c2ccccc2)nc2ccccc2c1=O
inactive: [1] 5.65% | [2] 6.95% | [3] 3.8% | [4] -4.55% | [5] -1.3% | [6] -33.7%

CCOCCOCCOC(=O)C(C)O (stereo not given)
inactive: [1] 14.7% | [2] 7.1% | [3] 2.25% | [4] 6.55% | [5] -18.6% | [6] -3.4%

Cc1c(-c2ccccc2)nnn1-c1ccc(F)cc1F
inactive: [1] 1.7% | [2] -28.8% | [3] 13.4% | [4] -10.6% | [5] 20.8% | [6] -9.35%

CCC1CN1C(=O)c1cc(C(=O)N2CC2CC)cc(C(=O)N2CC2CC)c1 (stereo not given)
inactive: [1] 3.2% | [2] 15.7% | [3] 5.5% | [4] 24.3% | [5] -5.75% | [6] 20%

CN(C)CC1CCC/C(=C\c2ccccc2)C1=O (stereo not given)
inactive: [1] 37.1% | [2] 41.8% | [3] 47.8% | [4] 32.5% | [5] 38.5% | [6] 16.7%

C=C1CC2OC(=O)C(=C)C2C(OC(=O)c2ccccc2)/C=C(\C)CCC1OC(=O)c1ccccc1 (stereo not given)
inactive: [1] -13.7% | [2] -3.25% | [3] -11.2% | [4] -39.3% | [5] -0.85% | [6] -21.4%

CC(O)c1nc2c3ccccc3ccc2n1C (stereo not given)
inactive: [1] -6.15% | [2] -0.2% | [3] -6.45% | [4] -42.6% | [5] -1.25% | [6] -8.6%

N=c1ccn(CC(O)COc2ccccc2)cc1 (stereo not given)
inactive: [1] -11.8% | [2] -13.8% | [3] -5.95% | [4] 10.6% | [5] 2.75% | [6] 9.55%

COC(=O)C1CCCC(=O)C1C(=O)OC (stereo not given)
inactive: [1] 1.35% | [2] 0.3% | [3] -3.45% | [4] -36.2% | [5] -23% | [6] 2.05%

CC1(C)C2CC3OC3(C)C1C2 (stereo not given)
inactive: [1] 21.3% | [2] -7% | [3] 12.4% | [4] -55.9% | [5] -19.9% | [6] -10.8%

O=Cc1ccc(N2OC(c3ccc([N+](=O)[O-])cc3)C(c3ccc([N+](=O)[O-])cc3)C2c2ccc([N+](=O)[O-])cc2)cc1 (stereo not given)
inactive: [1] 13.2% | [2] -1.75% | [3] 14.7% | [4] 25.4% | [5] 0.95% | [6] 28.9%

Cn1nc(-c2ccccc2)c2c(/C=C/c3ccc(F)cc3)onc2c1=O
inactive: [1] -14.4% | [2] -17.9% | [3] 8.55% | [4] 8.35% | [5] 0.05% | [6] -15.3%

OC(c1ccccc1)C(Cc1ccccc1)N1CCCCC1 (stereo not given)
inactive: [1] 2.4% | [2] 1.3% | [3] 23.2% | [4] -4.45% | [5] 7.7% | [6] 5.35%

CCNC(=O)c1csnn1
inactive: [1] -6.55% | [2] -5.6% | [3] -5.95% | [4] 12.5% | [5] -18.1% | [6] 2%

O=C(O)C(Br)Cc1cccc([N+](=O)[O-])c1 (stereo not given)
inactive: [1] 9.4% | [2] -9.35% | [3] 10.6% | [4] -5.65% | [5] 3.45% | [6] 17.7%

COc1ccc(-c2c(C(C)=O)c(-c3ccccc3)n(C3OC(COC(C)=O)C(OC(C)=O)C(OC(C)=O)C3OC(C)=O)c(=S)c2C#N)cc1 (stereo not given)
inactive: [1] -17.7% | [2] -25.9% | [3] -26.1% | [4] 7.85% | [5] 0.75% | [6] -36.2%

CC(C)NCC(O)COc1c2ccccc2nc2ccccc12 (stereo not given)
inactive: [1] -8.65% | [2] -21.8% | [3] -24.2% | [4] -1.65% | [5] -20.1% | [6] 12.9%

CCN(CC)c1ccc(N=Nc2ccc(C)cc2)cc1
inactive: [1] -6.7% | [2] -22.5% | [3] -12.5% | [4] -0.4% | [5] -15.8% | [6] 12.1%

C/C=C/C(=O)N1C(=O)OC[C@@H]1c1ccccc1
inactive: [1] 37.4% | [2] 54.5% | [3] 49.7% | [4] 46.6% | [5] 53.6% | [6] 31.9%

O/N=C1\CC2(N3CCOCC3)CCC1(c1ccccc1)CC2
inactive: [1] 11.5% | [2] -12.3% | [3] 54.1% | [4] 20.9% | [5] 38% | [6] 11.9%

CCC(C)CCC(N)C(=O)O (stereo not given)
inactive: [1] 2.3% | [2] 11.4% | [3] -3.95% | [4] -0.1% | [5] 2% | [6] 1.75%

CN(C)CCCN1CCC2(CCC(C(C)(C)C)CC2)CC1
inactive: [1] 40% | [2] -16.1% | [3] -0.3% | [4] -19.1% | [5] -31.2% | [6] 49.8%

C=C1CCCC(C)(C)C1CC/C(C)=C/CC/C(C)=C/CO (stereo not given)
inactive: [1] -0.75% | [2] -1.45% | [3] 12.7% | [4] 8.4% | [5] 8.75% | [6] 12.1%

CCN1c2ccccc2CC(CCN(C)Cc2ccccc2)(C(N)=O)c2ccccc21 (stereo not given)
inactive: [1] 26.1% | [2] -1.15% | [3] -7.7% | [4] 7.45% | [5] 5.3% | [6] -6.05%

CC(=O)Oc1ccc2c(c1)Cc1cc([N+](=O)[O-])ccc1-2
inactive: [1] 8.45% | [2] 14.2% | [3] 14.9% | [4] -9.5% | [5] 32.7% | [6] 20.6%

COc1cc(C(=O)CBr)c(OC)cc1C
inactive: [1] 10.9% | [2] -10.7% | [3] 38% | [4] 17% | [5] 2.15% | [6] 46.8%

COc1ccc2c(c1O)-c1c(OC)c(OC)cc3c1[C@H](C2)[N+](C)(C)CC3
inactive: [1] -9% | [2] -12.2% | [3] 11.2% | [4] 1.65% | [5] -1.1% | [6] -53.4%

CCCCNc1nc2nc[nH]c2c(=O)[nH]1
inactive: [1] -5.45% | [2] -6.3% | [3] -13.2% | [4] -2.25% | [5] -29.1% | [6] -48%

NCCN(CCN)/[N+]([O-])=N/O
inactive: [1] 18.6% | [2] -0.2% | [3] 6.3% | [4] -1% | [5] 0.65% | [6] 16.9%

COC(=O)c1c2c(cc3c1CC1(C3)Cc3cc4c(c(C(=O)OC)c3C1)CCC4)CCC2
inactive: [1] 3.25% | [2] -35.6% | [3] -3.65% | [4] -0.8% | [5] -7.85% | [6] 10.3%

CCOC(=O)COC(=O)CCc1ccccc1
inactive: [1] 0.3% | [2] -39.6% | [3] -5% | [4] -36.8% | [5] -12.9% | [6] 0.45%

Clc1cccc(C2N3CCCCC3[C@@H]3c4[nH]c5ccccc5c4CCN23)c1 (stereo not given in full)
inactive: [1] -0.75% | [2] -1.85% | [3] -1.95% | [4] 3.1% | [5] 10.9% | [6] 1.7%

O=C1C=CC(=Nc2ccc(OC(=O)c3ccccc3)cc2)C=C1
inactive: [1] 9.9% | [2] -4.95% | [3] 1.45% | [4] -35% | [5] -3.8% | [6] 9.35%
